Test results taken from PubChem BioAssay (NCATS).
Results filed as inconclusive are left out. Calls of active or inactive are those of the source. Calls follow the shape of the dose curve; as a rule, active = well fitted curve in the direction sought with a large enough effect; inconclusive = small, poorly fitted or top-dose-only effect, or another doubt; inactive = no such curve, though single readings can be large; an effect the other way counts as inactive or inconclusive.

What was measured:
[1] = Cellular Toxicity (caspase-3) NIH 3T3 (AID 666);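 also: caspase signal read after 16 h compound exposure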
In short: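 Mouse NIH 3T3 fibroblasts (1000 cells/well) were treated with compound for 16 hr at 37°C in complete medium; caspase-3/7 activity was read by Caspase-Glo luminescence. Normalized to DMSO and 100 uM tamoxifen; AC50 from Hill fits.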

[2] = target: Cytochrome P450 3A4 (Homo sapiens) (UniProt P08684); assay: qHTS Assay for Inhibitors and Substrates of Cytochrome P450 3A4 (AID 884); also: series mostly up to about 57 µM; nearly all actives have a fitted effect of over 50% in size
In short: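 20 nM human CYP3A4 with 25 uM Luciferin-PPXE (at KM) in 200 mM KPO4, preincubated 10 min with compound; NADPH regeneration started a 60 min RT reaction. Luciferin detected by luminescence, normalized to 57 uM ketoconazole as full inhibition.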

[3] = MultiTox-Fluor Cytotoxicity Assay - LYMP1-001 - Dead Cells (AID 946)
In short: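 AC50 from Hill fit of concentration-response; data normalized to DMSO (basal) and 15 uM tetraoctylammonium bromide (100%). LYMP1-001 lymphoblastoid cells, 2500/well, 16 hr compound at 37 C; dead-cell protease fluorescence, Ex/Em 485/520.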

[4] = MultiTox-Fluor Cytotoxicity Assay - LYMP1-001 - Live Cells (AID 947)
[5] = Cell Viability - LYMP1-002 - Assay at 16 hr (AID 948)
In short: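 Seed 2500 LYMP1-002 cells per well in complete medium and hold 5 hr at 37 C. Add compound across a concentration series and incubate 16 hr at 37 C. Add CellTiter-Glo, wait 30 min at room temperature, read luminescence.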

[6] = MultiTox-Fluor Cytotoxicity Assay - LYMP1-002 - Live Cells (AID 955)
In short: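 Human lymphoblastoid LYMP1-002 cells, 2500/well in complete medium, rested 5 hr at 37 C, then exposed to compounds for 16 hr at 37 C. Live-cell protease cleavage of GF-AFC read by fluorescence (Ex/Em 405/510) after 60 min at room temperature; AC50 from Hill fits.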

[7] = MultiTox-Fluor Cytotoxicity Assay - LYMP1-002 - Dead Cells (AID 960); also: nearly all actives have a fitted effect of over 60% in size
In short: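 Human lymphoblastoid cells (LYMP1-002), 2500/well in complete medium, were exposed to compounds for 16 hr at 37 C. Dead-cell protease activity was read as bis-AAF-R110 fluorescence (Ex/Em 485/520), normalized to DMSO and 15 uM tetraoctylammonium bromide; AC50 from Hill fits.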

[8] = MultiTox-Fluor Cytotoxicity Assay - LYMP1-003 - Dead Cells (AID 961); also: nearly all actives have a fitted effect of over 70% in size
In short: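 Human lymphoblastoid LYMP1-003 cells (2500/well) were treated with compounds for 16 hr at 37 C in complete medium. Dead-cell protease release was read by bis-AAF-R110 fluorescence (Ex/Em 485/520). AC50 came from Hill fits, normalized to DMSO and 15 uM tetraoctylammonium bromide.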

[9] = MultiTox-Fluor Cytotoxicity Assay - LYMP1-003 - Live Cells (AID 962);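 also: cytotoxic hits lower the live-cell protease signal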
In short: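 LYMP1-003 human lymphoblastoid cells (2500/well) in complete medium were preincubated 5 hr at 37 C, then exposed to compounds for 16 hr at 37 C. Live-cell protease cleavage of GF-AFC read by fluorescence (Ex/Em 405/510); AC50 from Hill fits.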

[10] = Cell Viability - LYMP1-003 - Assay at 40 hr (AID 964); also: series mostly up to about 92 µM; nearly all actives have a fitted effect of over 60% in size
In short: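 Human lymphoblastoid LYMP1-003 cells, 2500/well in complete medium, rested 5 hr at 37 C, then exposed to compounds for 40 hr at 37 C. Viability read as intracellular ATP by CellTiter-Glo luminescence; AC50 from Hill fits of concentration-response data.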

[11] = Cell Viability - LYMP2-003 (AID 965);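 also: cells exposed to compounds for 24 h before reading; nearly all actives have a fitted effect of over 50% in size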
In short: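 Seed 2500 lymphoblastoid cells/well; incubate 5 hr, 37 C; add compounds; incubate 24 hr, 37 C; add CellTiter-Glo, 30 min RT; read luminescence. AC50 from Hill fit.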

[12] = Cell Viability - LYMP2-004 (AID 966); also: nearly all actives have a fitted effect of over 65% in size
In short: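 Human lymphoblastoid cells (2500/well) in complete medium were treated with compounds for 24 hr at 37 C, then intracellular ATP was measured by CellTiter-Glo luminescence. AC50 values came from Hill-equation fits of concentration-response data.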

[13] = Cell Viability - LYMP2-005 (AID 967); also: series mostly up to about 92 µM
In short: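 Acute cytotoxicity is scored as a concentration-dependent drop in intracellular ATP in human lymphoblastoid LYMP2-005 cells after 24 h compound treatment. ATP is quantified by luciferase luminescence, and AC50 is derived by Hill-equation modelling.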

[14] = Cell Viability - LYMP2-009 (AID 968); also: series mostly up to about 92 µM; nearly all actives have a fitted effect of over 55% in size
[15] = Cell Viability - LYMP2-011 (AID 969); also: nearly all actives have a fitted effect of over 60% in size
In short: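 Human lymphoblastoid cells (2500/well) were plated in complete medium, preincubated 5 hr at 37 C, then exposed to compounds for 24 hr at 37 C. Intracellular ATP was read by CellTiter-Glo luminescence, and AC50 came from Hill-equation concentration-response fits.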

[16] = Cell Viability - LYMP2-013 (AID 970); also: series mostly up to about 92 µM; nearly all actives have a fitted effect of over 55% in size
In short: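 Human lymphoblastoid cells, 2500/well, were preincubated 5 hr at 37 C, then treated with compounds for 24 hr at 37 C in complete medium. Intracellular ATP was read by CellTiter-Glo luminescence; AC50 from Hill-equation fits of concentration-response data.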

[17] = Cell Viability - LYMP2-017 (AID 972); also: series mostly up to about 92 µM; nearly all actives have a fitted effect of over 55% in size
In short: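 Human lymphoblastoid cells (2500/well) were seeded in complete medium, held 5 hr at 37 C, then exposed to compounds for 24 hr at 37 C. Intracellular ATP was read by CellTiter-Glo luminescence after 30 min at room temperature, with AC50 values from Hill-equation fits.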

[18] = Cell Viability - LYMP2-019 (AID 973); also: nearly all actives have a fitted effect of over 55% in size
In short: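 Human lymphoblastoid cells were seeded at 2500 cells/well, preincubated 5 hr at 37 C, then exposed to compounds for 24 hr at 37 C in complete medium. Intracellular ATP was measured by CellTiter-Glo luminescence; AC50 from Hill fits.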

[19] = Cell Viability - LYMP2-021 (AID 974)
In short: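 Human lymphoblastoid cells (2500/well) were preincubated 5 hr at 37 C, then exposed to compounds for 24 hr at 37 C in complete medium. Intracellular ATP was read by CellTiter-Glo luminescence; AC50 came from Hill-equation fits of concentration-response data.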

[20] = Cell Viability - LYMP2-023 (AID 975)
In short: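 Human lymphoblastoid cells (2500/well) were preincubated 5 hr at 37 C, then exposed to compounds for 24 hr at 37 C in complete medium. Cellular ATP was read by CellTiter-Glo luminescence, and AC50 came from Hill-equation fits.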

[21] = Cell Viability - LYMP2-025 (AID 976); also: series mostly up to about 92 µM
In short: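 Human lymphoblastoid LYMP2-025 cells (2500/well) were pre-incubated 5 hr at 37 C, then treated with compounds for 24 hr at 37 C in complete medium. Viability was read as intracellular ATP by CellTiter-Glo luminescence; AC50 from Hill fits.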

[22] = Cell Viability - LYMP2-002 (AID 977);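 also: series mostly up to about 92 µM; compound exposure lasted 24 h at 37 °C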
In short: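 Human lymphoblastoid LYMP2-002 cells, 2500 per well, exposed to compounds for 24 h at 37 C in complete medium; viability read as intracellular ATP by CellTiter-Glo luminescence, AC50 from Hill fits.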

[23] = Cell Viability - LYMP2-006 (AID 978); also: series mostly up to about 92 µM; nearly all actives have a fitted effect of over 60% in size
In short: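 Cells are seeded at 2500 per well and rested 5 hr at 37 C. Compounds are added across a concentration series for 24 hr at 37 C, after which ATP is quantified by luciferase luminescence.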

Measured: Potency

Chain of Cytochrome P450 3A4 (Homo sapiens) (P08684 whole entry, looked up): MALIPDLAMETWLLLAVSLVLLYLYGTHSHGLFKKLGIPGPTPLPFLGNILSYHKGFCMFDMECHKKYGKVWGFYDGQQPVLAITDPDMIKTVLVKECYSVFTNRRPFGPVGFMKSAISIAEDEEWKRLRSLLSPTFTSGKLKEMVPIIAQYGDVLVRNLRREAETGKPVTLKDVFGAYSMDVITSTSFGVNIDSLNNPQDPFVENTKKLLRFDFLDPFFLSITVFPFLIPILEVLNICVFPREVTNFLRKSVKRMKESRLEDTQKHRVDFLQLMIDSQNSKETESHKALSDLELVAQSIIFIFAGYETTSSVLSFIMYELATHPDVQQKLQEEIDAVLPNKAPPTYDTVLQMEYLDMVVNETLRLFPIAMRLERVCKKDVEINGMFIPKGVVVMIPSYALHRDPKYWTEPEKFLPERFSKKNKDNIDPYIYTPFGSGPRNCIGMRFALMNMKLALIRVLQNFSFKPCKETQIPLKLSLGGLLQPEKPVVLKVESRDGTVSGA

CC(Cl)Cl
inactive: [1] | [2] | [3] | [4] | [5] | [6] | [7] | [8] | [9] | [10] | [11] | [12] | [13] | [14] | [15] | [16] | [17] | [18] | [19] | [20] | [21] | [22] | [23]
